# Screen size: about 39,000 compounds; about 3,300 (8.5%) were called active. The list comes from a sample in which actives are over-represented; it also holds similar structures and randomly drawn compounds.
# Test system: HepG2
# Experiment: cytotoxicity call (relative viability < 0.9)
# Details: 10 µM
row,SMILES,cytotoxicity call
1,C[C@@H]1CCCCO[C@H](CN(C)Cc2ccncc2)[C@@H](C)CN([C@@H](C)CO)C(=O)c2cc(NC(=O)Nc3ccc4c(c3)OCO4)ccc2O1,inactive
2,COC(=O)[C@H]1CCNCCC1=O,inactive
3,O=c1[nH]cc(F)c(=O)[nH]1 [listing 1 of 2 here],active
4,C=C(C)C1CCC2(C(=O)O)CCC3(C)C(CCC4C5(C)CCC(O)C(C)(C)C5CCC43C)C12 (centres undefined),inactive
5,C=CCC[C@@H](Cc1ccc(F)cc1)C(=O)OC[C@@H](NC(=O)[C@@H](CC=C)CC(=O)N[C@H](CO)Cc1ccccc1)C(C)(C)C,active
6,C[C@@H]1CCCCO[C@H](CN(C)C(=O)Nc2cccc3ccccc23)[C@@H](C)CN([C@H](C)CO)C(=O)c2cc(NC(=O)C3CCCCC3)ccc2O1,inactive
7,O=c1c(O)c(-c2ccc(O)c(O)c2)oc2cc(O)cc(O)c12,inactive
8,C[C@@H]1CN([C@@H](C)CO)S(=O)(=O)c2ccc(C#CCC3CCCC3)cc2O[C@@H]1CN(C)C(=O)CN(C)C,active
9,CN(C)C(=O)C[C@@H]1CC[C@@H](NC(=O)C2CCOCC2)[C@@H](CO)O1,inactive
10,C=CCOC(=O)[C@@H]1[C@H]2C(=O)O[C@H](c3ccccc3)[C@H](c3ccccc3)N2[C@H](c2ccc(OCCOC(=O)[C@H]3C[C@H]4C(=O)NCC(=O)N4[C@H]3c3ccc(O)cc3)cc2)[C@@]12C(=O)Nc1ccc(I)cc12,inactive
11,O=C(Nc1cc(C(F)(F)F)cc(C(F)(F)F)c1)Nc1cnn(-c2ccc([N+](=O)[O-])cc2)c1C(F)(F)F,active
12,COc1ccc(S(=O)(=O)Nc2ccc3c(c2)C(=O)N([C@@H](C)CO)C[C@@H](C)[C@H](CN(C)CC2CCCCC2)OCCCC[C@H](C)O3)cc1,inactive
13,COc1ccc(S(=O)(=O)N2C[C@@H](O)COC[C@H]3O[C@H](CC(=O)NCCCN(C)C)CC[C@@H]32)cc1,inactive
14,CC(C)CS(=O)(=O)N1C[C@H]2C[C@H](C(=O)N3CCOCC3)[C@@H](C1)O2,inactive
15,CN(C)CC(=O)N1CC(=O)N2[C@H](CO)[C@@H](c3ccc(C#Cc4cccnc4)cc3)[C@H]2C1,inactive
16,C[C@H]1CN([C@@H](C)CO)C(=O)Cc2cc(NC(=O)C3CCCCC3)ccc2O[C@@H]1CN(C)C(=O)Nc1cccc2ccccc12,inactive
17,COCCN1C[C@H]2CN(Cc3nccn3C)C[C@H]2C1=O,inactive
18,COc1ccc(CN(C)C[C@@H]2OCCCC[C@@H](C)Oc3ccc(NS(=O)(=O)c4ccc(Cl)cc4)cc3C(=O)N([C@H](C)CO)C[C@H]2C)cc1,inactive
19,CCCCC(=O)OC1(C(=O)CO)C(C)CC2C3CCC4=CC(=O)C=CC4(C)C3(F)C(O)CC21C (centres undefined),inactive
20,Cc1ccc(S(=O)(=O)Nc2ccc3c(c2)C(=O)N([C@H](C)CO)C[C@H](C)[C@H](CN(C)CC2CC2)O3)cc1,inactive
21,CN1C(=O)c2ccccc2C1=O,inactive
22,O=C(O)CN(CCN(CC(=O)O)CC(=O)O)CC(=O)O.[Na+].[Na+],inactive
23,O=C(Nc1cc(Cl)cc(Cl)c1O)c1c(O)c(Cl)cc(Cl)c1Cl,inactive
24,CCN(CC)C(C)CN1c2ccccc2Sc2ccccc21.Cl (centres undefined),active
25,Cc1ccc(N2CCC[C@]3(CCNC3=O)C2)nn1,inactive

row,SMILES,cytotoxicity call
1,NC[C@H]1OB(O)c2c(OCCO)ccc(Cl)c21,inactive
2,C[C@H](CO)N1C[C@H](C)[C@@H](CN(C)Cc2ccc(-c3ccccc3)cc2)OCc2ccccc2-c2c(n(C)c3ccccc23)C1=O,inactive
3,COc1ccc2c(c1)/C(=N\O)C(=O)N2,inactive
4,C[C@@H]1CN([C@@H](C)CO)C(=O)c2cc(NC(=O)Nc3ccc(C(F)(F)F)cc3)ccc2O[C@@H]1CN(C)S(=O)(=O)c1ccc(F)cc1,active
5,C[C@@H]1CN(S(=O)(=O)N2CCN(C(=O)c3[nH]nc4ccccc34)CC2)C[C@H](C)O1,inactive
6,N[C@H]1CCCC[C@@H]1OCc1ccccc1,inactive
7,CCCN1C[C@H](C)[C@@H](OC)CN(C)C(=O)c2cc(NS(=O)(=O)c3cn(C)cn3)ccc2OC[C@H]1C,inactive
8,C[C@H]1CN([C@@H](C)CO)S(=O)(=O)c2ccc(C#Cc3ccncc3)cc2O[C@H]1CN(C)C(=O)C1CCOCC1,active
9,O=S1(=O)CC[C@H](N[C@H]2CCS(=O)(=O)C2)C1,inactive
10,C[C@@H]1CN([C@@H](C)CO)C(=O)c2cc(NC(=O)Nc3cccc4ccccc34)ccc2O[C@H]1CN(C)Cc1ccc(Cl)c(Cl)c1,inactive
11,C[C@@H]1CN([C@H](C)CO)C(=O)c2cc(NS(=O)(=O)c3cccs3)ccc2O[C@H]1CN(C)S(C)(=O)=O,inactive
12,C[C@@H]1CN([C@@H](C)CO)S(=O)(=O)c2ccc(-c3ccc(C(=O)N(C)C)cc3)cc2O[C@H]1CN(C)C(=O)C1CCOCC1,inactive
13,C[C@@H]1CN([C@@H](C)CO)S(=O)(=O)c2ccc(-c3cccc(C#N)c3)cc2O[C@@H]1CN(C)C(=O)c1cccnc1,inactive
14,C[C@H]1CN([C@@H](C)CO)C(=O)Cc2cc(NC(=O)Cn3cnnn3)ccc2O[C@H]1CN(C)Cc1ccc(Oc2ccccc2)cc1,inactive
15,Cc1noc(C)c1S(=O)(=O)Nc1cccc2c1O[C@@H](CN(C)Cc1ccc3c(c1)OCO3)[C@@H](C)CN([C@H](C)CO)C2=O,inactive
16,CC(C)NC(=O)Nc1cccc2c1O[C@@H](CN(C)Cc1ccc(-c3ccccc3)cc1)[C@@H](C)CN([C@@H](C)CO)C2=O,inactive
17,COc1ccc(S(=O)(=O)N(C)C[C@@H]2Oc3ccc(NC(=O)NC(C)C)cc3CC(=O)N([C@@H](C)CO)C[C@H]2C)cc1,inactive
18,COc1ccc(CN(C)C[C@H]2OCCCC[C@H](C)Oc3ccc(NC(=O)Nc4ccc5c(c4)OCO5)cc3C(=O)N([C@H](C)CO)C[C@H]2C)cc1,inactive
19,Cc1noc(C)c1S(=O)(=O)Nc1ccc2c(c1)C(=O)N([C@H](C)CO)C[C@H](C)[C@@H](CN(C)C)OCCCC[C@H](C)O2,inactive
20,CCC(CO)NCCNC(CC)CO.Cl.Cl (centres undefined),inactive
21,C[C@@H]1CN([C@H](C)CO)S(=O)(=O)c2ccc(C#Cc3ccccc3)cc2O[C@@H]1CN(C)C(=O)Cc1ccccn1,inactive
22,Cc1noc(C)c1NC(=O)Nc1ccc2c(c1)C(=O)N([C@H](C)CO)C[C@H](C)[C@@H](CN(C)C(=O)Nc1c(C)noc1C)OCCCC[C@@H](C)O2,inactive
23,C[C@@H]1CN([C@@H](C)CO)C(=O)Cc2cc(NS(=O)(=O)c3cn(C)cn3)ccc2O[C@H]1CN(C)C(=O)Nc1ccc(F)cc1,inactive
24,COc1ccc(S(=O)(=O)Nc2ccc3c(c2)CC(=O)N([C@H](C)CO)C[C@@H](C)[C@@H](CN(C)C(=O)Nc2c(C)noc2C)O3)cc1,inactive
25,Cc1noc(C)c1S(=O)(=O)N(C)C[C@@H]1OCCCC[C@H](C)Oc2ccc(NC(=O)Nc3ccc(C(F)(F)F)cc3)cc2C(=O)N([C@H](C)CO)C[C@@H]1C,active

row,SMILES,cytotoxicity call
1,CC(C)C[C@@H]1NC(=O)[C@@H]2C[C@H](C(=O)NCCCCCCN(C)C)[C@H](c3cccc(OCCO)c3)N2C1=O,inactive
2,C[C@@H]1CCCCO[C@H](CN(C)Cc2ccc3c(c2)OCO3)[C@H](C)CN([C@H](C)CO)C(=O)c2cc(NC(=O)NC3CCCCC3)ccc2O1,inactive
3,Cc1ccc(S(=O)(=O)Nc2cccc3c2O[C@@H](CN(C)CC2CC2)[C@@H](C)CN([C@@H](C)CO)C3=O)cc1,inactive
4,C[C@H](CO)N1C[C@H](C)[C@H](CN(C)S(C)(=O)=O)Oc2c(cccc2N(C)C)C1=O,inactive
5,Cc1ccc(S(=O)(=O)N(C)C[C@H]2Oc3cc(C#Cc4ccncc4)ccc3S(=O)(=O)N([C@@H](C)CO)C[C@H]2C)cc1,active
6,C[C@@H]1CN([C@H](C)CO)C(=O)c2cc(NC(=O)C3CC3)ccc2O[C@H]1CN(C)C(=O)Nc1ccc2c(c1)OCO2,inactive
7,Cc1ccc(S(=O)(=O)N(C)C[C@H]2Oc3cc(C#Cc4ccccc4)ccc3S(=O)(=O)N([C@H](C)CO)C[C@H]2C)cc1,inactive
8,COc1ccc(COC[C@]23Oc4ccccc4[C@H]([C@H]2CO[Si](C)(C)C(C)(C)C)N(C(=O)CC(C)=O)C(=O)N3C)cc1,inactive
9,C[C@@H]1CCCCO[C@H](CN(C)CC2CCCCC2)[C@H](C)CN([C@@H](C)CO)C(=O)c2cc(NC(=O)C3CCCCC3)ccc2O1,inactive
10,C[C@H]1CN([C@@H](C)CO)C(=O)c2cc(NC(=O)CCN3CCOCC3)ccc2O[C@@H]1CN(C)C(=O)NC1CCCCC1,inactive
11,C[C@@H]1CN([C@H](C)CO)C(=O)CCCn2cc(nn2)CO[C@H]1CN(C)C(=O)Nc1ccc2c(c1)OCO2,inactive
12,COc1cccc(S(=O)(=O)N[C@@H]2C=C[C@H](CC(=O)NC3CCC3)O[C@H]2CO)c1,inactive
13,O=C(C[C@H]1CC[C@H]2[C@@H](COC[C@H](O)CN2S(=O)(=O)c2cccc(Cl)c2)O1)N1CCOCC1,inactive
14,O=[N+]([O-])c1ccc(NCCNCCO)cc1,inactive
15,C[C@H](CO)N1C[C@H](C)[C@H](CN(C)C(=O)Nc2ccc(C(F)(F)F)cc2)Oc2c(NC(=O)c3nc4ccccc4s3)cccc2C1=O,inactive
16,COc1ccc(NC(=O)Nc2ccc3c(c2)C(=O)N([C@H](C)CO)C[C@H](C)[C@@H](CN(C)Cc2ccc4c(c2)OCO4)OCCCC[C@H](C)O3)cc1,inactive
17,O=c1[nH]cc(F)c(=O)[nH]1 [listing 2 of 2 here],active
18,C[C@H]1CN([C@@H](C)CO)C(=O)c2cccc(NC(=O)Nc3ccc(C(F)(F)F)cc3)c2O[C@@H]1CN(C)Cc1ccc(C(=O)Nc2ccccc2N)cc1,inactive
19,COc1ccc(NC(=O)Nc2ccc3c(c2)C(=O)N([C@@H](C)CO)C[C@@H](C)[C@@H](CN(C)C(=O)Nc2ccc(OC)cc2)OCCCC[C@H](C)O3)cc1,inactive
20,C[C@H](CO)N1C[C@H](C)[C@@H](CN(C)S(=O)(=O)c2ccccc2)Oc2c(NC(=O)C3CC3)cccc2C1=O,inactive
21,C[C@@H]1COC(=O)[C@@H](Cc2ccc(F)cc2)CCC=CC[C@@H](CC(=O)N[C@H](CO)Cc2ccccc2)C(=O)N1,inactive
22,Cc1noc(C)c1NC(=O)Nc1ccc2c(c1)C(=O)N([C@H](C)CO)C[C@H](C)[C@@H](CN(C)Cc1ccc(Cl)c(Cl)c1)O2,inactive
23,COc1ccc(S(=O)(=O)Nc2ccc3c(c2)C(=O)N([C@H](C)CO)C[C@@H](C)[C@@H](CN(C)CC2CCCCC2)OCCCC[C@@H](C)O3)cc1,active

# Source: the antibiotic and cytotoxicity screens of Wong et al. (2023)
